Measurements as given in PubChem BioAssay (NCATS).
“And” between values parts separate entries of the source, which are not always exact repeats. Identical values can stand only once. Records with an inconclusive call do not appear. The source made the active and inactive calls. Unless noted, calls come from the whole dose curve; as a rule, active = well fitted curve in the direction sought with a large enough effect; inconclusive = small, poorly fitted or top-dose-only effect, or another doubt; inactive = no such curve, though single readings can be large; an effect the other way counts as inactive or inconclusive.

Tests used:
[1] = biological target: Glucocorticoid receptor (Homo sapiens) (UniProt P04150); experiment: GR-GFP Redistribution (AID 450;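 active = compounds whose dose series gives a full or clear partial fitted curve of increased nuclear translocation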; note: potency is the fitted concentration of half-maximal effect); details: U2OS GR-GFP nuclear translocation, laser cytometry, 2 h
Sequence of Glucocorticoid receptor (Homo sapiens) (P04150 whole entry, looked up, the tested form may be a part): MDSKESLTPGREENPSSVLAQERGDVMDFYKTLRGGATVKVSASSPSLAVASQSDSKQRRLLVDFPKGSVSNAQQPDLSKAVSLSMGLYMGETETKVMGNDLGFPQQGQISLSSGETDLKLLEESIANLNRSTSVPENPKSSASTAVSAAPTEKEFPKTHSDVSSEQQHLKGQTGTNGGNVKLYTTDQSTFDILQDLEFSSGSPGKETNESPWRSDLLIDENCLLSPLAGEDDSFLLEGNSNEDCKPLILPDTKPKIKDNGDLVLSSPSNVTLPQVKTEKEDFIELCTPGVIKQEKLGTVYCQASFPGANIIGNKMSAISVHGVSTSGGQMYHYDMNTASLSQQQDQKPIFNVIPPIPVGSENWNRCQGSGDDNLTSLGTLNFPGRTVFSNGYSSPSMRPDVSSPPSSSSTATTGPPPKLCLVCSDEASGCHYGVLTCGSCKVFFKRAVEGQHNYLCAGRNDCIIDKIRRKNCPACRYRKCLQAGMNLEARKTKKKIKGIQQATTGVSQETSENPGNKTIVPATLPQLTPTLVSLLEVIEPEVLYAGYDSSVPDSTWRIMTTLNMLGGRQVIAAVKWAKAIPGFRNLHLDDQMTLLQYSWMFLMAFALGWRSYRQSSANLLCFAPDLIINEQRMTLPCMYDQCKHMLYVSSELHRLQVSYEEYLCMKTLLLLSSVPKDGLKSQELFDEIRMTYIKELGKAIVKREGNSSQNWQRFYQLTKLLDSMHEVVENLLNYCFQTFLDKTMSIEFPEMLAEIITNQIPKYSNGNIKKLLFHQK

[2] = biological target: Glucocorticoid receptor (Homo sapiens) (UniProt P04150); experiment: GR-EFC Redistribution (AID 451; calls by dose curve; note: potency is the fitted concentration of half-maximal effect); details: CHO-K1 GR-EFC translocation, beta-gal luminescence, 2 h
Method in brief: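 CHO-K1 cells expressing nuclear EA and GR-ED fragments of b-gal; compounds titrated up to 46 uM final, 2 h at 37 C. GR nuclear translocation read as complemented b-gal luminescence after 1 h RT detection.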

[3] = biological target: Mitogen-activated protein kinase 10 (Mus musculus) (UniProt Q61831); experiment: JNK3 AlphaScreen Assay (AID 530; active = well fitted curve in either direction with a large enough effect, not every such curve was filed as active;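 note: kinase came from lysate of stimulated human HepG2 cells; signal reports phosphorylation of biotinylated GST-cJun 1-79 at Ser73 with 10 µM ATP; % is set by controls: 0 for no effect and ±100 for the full control effect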); details: JNK3 lysate, c-Jun phosphorylation; series mostly up to 57.1 µM
Method in brief: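 qHTS format: compounds tested as titrations against IL-1beta/TNF-alpha-activated HepG2 lysate JNK3 with biotin-GST-cJun substrate and 10 uM ATP at room temperature. Loss of anti-phospho-cJun AlphaScreen signal indicates inhibition.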

[4] = biological target: 3',5'-cyclic-AMP phosphodiesterase 4B (Homo sapiens) (UniProt Q07343); experiment: qHTS Assay for Inhibitors of PDE-IV (AID 607; active = well fitted activation curve with a large enough effect in the main read-out, with a control signal flat, not every such curve was filed as active; note: % of control where 0% means no effect); details: HEK293 ACTOne CNG channel cells, membrane potential fluorescence; series mostly up to 22.9 µM
Sequence of 3',5'-cyclic-AMP phosphodiesterase 4B (Homo sapiens) (Q07343 whole entry, looked up): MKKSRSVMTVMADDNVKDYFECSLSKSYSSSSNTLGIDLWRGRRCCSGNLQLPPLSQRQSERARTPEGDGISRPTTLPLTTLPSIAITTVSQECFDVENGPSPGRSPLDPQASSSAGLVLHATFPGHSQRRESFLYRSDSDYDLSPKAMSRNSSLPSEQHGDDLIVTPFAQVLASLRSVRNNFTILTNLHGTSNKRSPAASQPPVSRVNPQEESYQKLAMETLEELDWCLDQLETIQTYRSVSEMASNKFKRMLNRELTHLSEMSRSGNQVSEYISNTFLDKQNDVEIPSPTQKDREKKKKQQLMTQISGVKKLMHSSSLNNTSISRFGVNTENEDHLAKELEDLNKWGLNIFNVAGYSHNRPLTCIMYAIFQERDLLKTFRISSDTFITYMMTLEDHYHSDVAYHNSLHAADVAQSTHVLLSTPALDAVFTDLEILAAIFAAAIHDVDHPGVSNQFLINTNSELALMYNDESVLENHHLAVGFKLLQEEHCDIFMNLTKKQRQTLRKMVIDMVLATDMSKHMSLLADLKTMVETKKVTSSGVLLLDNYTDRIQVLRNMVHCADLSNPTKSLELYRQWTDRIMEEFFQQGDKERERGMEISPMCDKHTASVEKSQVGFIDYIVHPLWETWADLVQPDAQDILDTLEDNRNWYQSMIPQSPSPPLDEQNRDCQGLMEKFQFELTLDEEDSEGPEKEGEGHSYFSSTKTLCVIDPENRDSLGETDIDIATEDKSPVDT
Method in brief: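 HEK293 ACTOne cells with CNG channel (1000/well), endogenous PDE4; membrane potential dye, compounds up to 22.9 uM final. Fluorescence Ex 535/Em 590; RO 20-1724 (100 uM final) as reference.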

[5] = Cell Viability - N2a (AID 540); details: N2a mouse neuroblastoma cell viability; activity change, negative = cytotoxicity: at 92.2 µM (top of the series);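 note: plate controls were DMSO alone for no effect and tamoxifen control for full effect; nearly all actives have a fitted effect of over 45% in size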
Method in brief: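 Mouse neuroblastoma N2a cells (1500/well) were preincubated 5 hr at 37 °C, then exposed to compounds for 40 hr at 37 °C in complete medium. Viability was read as intracellular ATP by CellTiter-Glo luminescence; AC50 from Hill fits.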

[6] = Cell Viability - NIH 3T3 (AID 541); details: NIH 3T3 cell viability, qHTS; activity change, negative = cytotoxicity: at 92.2 µM (top of the series); note: nearly all actives have a fitted effect of over 25% in size; note: potency is the fitted concentration of half-maximal effect;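 for activity change, negative = cytotoxicity: plate controls were DMSO alone for no effect and tamoxifen positive control for full effect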
Method in brief: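 NIH 3T3 mouse embryo fibroblasts (1000 cells/well) were plated in complete medium and treated with compound for 40 hr at 37 °C. Viability was read as intracellular ATP by CellTiter-Glo luminescence; AC50 values came from Hill-equation fits of concentration-response data.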

[7] = Cell Viability - HUV-EC-C (AID 542); details: HUV-EC-C endothelial cell viability, qHTS; series mostly up to 92.2 µM; note: % is set by controls: 0 for no effect and ±100 for the full control effect; nearly all actives have a fitted effect of over 35% in size
Method in brief: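 HUV-EC-C normal human vascular endothelial cells, 1000 cells/well, pre-incubated 5 hr at 37 °C, then exposed to compounds for 40 hr at 37 °C in complete medium. Viability measured as intracellular ATP by CellTiter-Glo luminescence; AC50 from Hill fits.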

[8] = Cell Viability - H-4-II-E (AID 543); details: H-4-II-E rat hepatoma viability; series mostly up to 92.2 µM; note: nearly all actives have a fitted effect of over 35% in size; note: potency is the fitted concentration of half-maximal effect
Method in brief: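 Rat hepatoma H-4-II-E cells (1500/well) were plated, incubated 5 hr at 37 °C, then exposed to compounds for 40 hr at 37 °C. Cellular ATP was read by CellTiter-Glo luminescence; AC50 came from Hill-equation fits of concentration-response data.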

[9] = Cell Viability - SH-SY5Y (AID 544); details: SH-SY5Y neuroblastoma cell viability; viability change, negative = cytotoxic: at 92.2 µM (top of the series); note: nearly all actives have a fitted effect of over 55% in size; note: potency is the fitted concentration of half-maximal effect;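 for viability change, negative = cytotoxic: 0% = DMSO alone and -100% = 100 µM tamoxifen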
Method in brief: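 Human neuroblastoma SH-SY5Y cells (1500/well) in complete medium were exposed to compounds for 40 hr at 37 °C; intracellular ATP was then quantified by CellTiter-Glo luminescence after 20 min at room temperature. AC50 came from Hill-equation concentration-response fits.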

[10] = Cell Viability - Renal Proximal Tubule (AID 545); details: renal proximal tubule cells viability, primary cells of rat origin; activity change, negative = cytotoxicity: at 91.7 µM (top of the series);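 note: 0% = DMSO only and -100% = 100 µM tamoxifen; nearly all actives have a fitted effect of over 40% in size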
Method in brief: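 Viability taken as intracellular ATP (CellTiter-Glo luminescence) after 40 hr, 37 °C compound treatment of primary proximal tubule cells from rat kidney, 1000 cells/well; Hill-equation fits of qHTS concentration-response data gave AC50.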

[11] = Cell Viability - Mesenchymal (AID 546); details: mesenchymal cells viability, qHTS; activity change, negative = cytotoxicity: at 91.7 µM (top of the series);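 note: cells exposed to compound for 40 hours before reading; 0% = DMSO only and -100% = 100 µM tamoxifen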
Method in brief: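 Human kidney mesenchymal cells from normal renal glomeruli, 1000 cells/well, rested 5 hr at 37 °C, then treated 40 hr at 37 °C in complete medium. Cellular ATP read by CellTiter-Glo luminescence; AC50 from Hill-equation fits.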

[12] = Cellular Toxicity (caspase-3) HepG2 (AID 654); details: HepG2 caspase-3 activation, luminescence; series mostly up to 92.2 µM;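 note: cells exposed to compound for 16 hours before reading; 0% = DMSO alone and 100% = caspase signal from 100 µM tamoxifen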
Method in brief: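 HepG2 cells (1500/well) in complete medium were treated with compounds for 16 hr at 37 °C. Caspase-3/7 activity was then read as luminescence from peptide-aminoluciferin cleavage. AC50 came from Hill fits, normalized to DMSO and 100 uM tamoxifen.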

[13] = Cellular Toxicity (caspase-3) Jurkat (AID 655); details: Jurkat caspase-3 activation, luminescence; series mostly up to 92.2 µM;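 note: cells exposed to compound for 16 h at 37 °C before reading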
Method in brief: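 Luminescent Caspase-Glo 3/7 read-out (20 min, room temperature) after 16 h compound treatment at 37 C of 5000 Jurkat cells per well. AC50 derived by Hill-equation fitting, scaled between DMSO basal and 100 uM tamoxifen stimulation.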

[14] = Cellular Toxicity (caspase-3) HUV-EC-C (AID 656); details: HUV-EC-C cells, caspase-3 activation (apoptosis), vehicle = 0, 100 µM tamoxifen = 100%; series mostly up to 92.2 µM;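 note: 0% = DMSO basal and 100% = 100 µM tamoxifen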
Method in brief: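 Luminescent Caspase-Glo 3/7 readout after 16 h, 37 °C compound exposure of HUV-EC-C endothelial cells, 1000 per well, complete medium. AC50 derived by Hill fitting, with DMSO as baseline and 100 uM tamoxifen as full activation.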

[15] = Cellular Toxicity (caspase-3) SHSY5Y (AID 657); details: SH-SY5Y caspase-3 activation, DMSO zero, 10 µM staurosporine = 100%; series mostly up to 91.7 µM
Method in brief: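 Luminescent Caspase-Glo 3/7 read-out, 1 hr room temperature, follows 16 hours of compound treatment of SH-SY5Y cells at 37 °C. Normalization: DMSO basal, 10 uM staurosporine as 100%; AC50 values from Hill-equation concentration-response fits.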

[16] = Cellular Toxicity (caspase-3) BJ (AID 658); details: BJ fibroblasts, luminescence, normalized: DMSO 0%, staurosporine 100%; series mostly up to 91.7 µM
Method in brief: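 BJ human foreskin fibroblasts, 1000 cells/well, treated 16 hours at 37 °C in complete medium; caspase 3/7 activity by Caspase-Glo luminescence after 1 hr at room temperature. Normalized to DMSO and 10 uM staurosporine; AC50 from Hill fits.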

[17] = Cellular Toxicity (caspase-3) MRC-5 (AID 659); details: MRC-5 cells, luminescence, normalized: DMSO 0%, 10 µM staurosporine 100%; series mostly up to 91.7 µM
Method in brief: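 MRC-5 human normal lung fibroblasts, 1500 cells/well, treated 16 h at 37 °C in complete medium. Caspase 3/7 measured by Caspase-Glo luminescence after 1 h at room temperature. Normalized to DMSO and 10 uM staurosporine; AC50 from Hill fit.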

[18] = Cellular Toxicity (caspase-3) Mesangial (AID 660); details: mesangial cells; Potency: caspase-3 activation; series mostly up to 91.7 µM;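 note: cells exposed to compound for 16 h before the caspase read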
Method in brief: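 Human renal glomerular mesangial cells (1000/well) were treated with compounds for 16 h at 37 °C in complete medium, then caspase 3/7 activity was read by Caspase-Glo luminescence. Data were normalized to DMSO and 100 uM tamoxifen; AC50 from Hill fits.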

[19] = Cellular Toxicity (caspase-3) SK-N-SH (AID 661); details: SK-N-SH caspase-3 activation, qHTS; series mostly up to 91.7 µM
Method in brief: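 SK-N-SH human neuroblastoma cells (1500/well) were treated with compounds for 16 hr at 37 °C in complete medium; caspase 3/7 activity was read by Caspase-Glo luminescence. AC50 came from Hill fits of data normalized to DMSO and 10 uM staurosporine.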

C[C@@H](CN1CCC(Cc2ccccc2)CC1)[C@@H](O)c1ccc(O)cc1
inactive: Potency [1] > 46 µM | Potency [2] > 46 µM | Potency [3]

O=Nc1ccc2oc(=O)ccc2c1
inactive: Potency [1] > 46 µM | Potency [2] > 46 µM | Potency [3] | outcome [4]

N[C@H](CCCP(=O)(O)O)C(=O)O
inactive: Potency [1] > 46 µM | Potency [2] > 46 µM | outcome [4]

N=C(N)SCCc1ccc(CCSC(=N)N)cc1
inactive: Potency [1] > 46 µM | Potency [2] > 46 µM | Potency [3] | outcome [4]

COc1cc(OC)c(/C=C2/C(=O)Nc3ccccc32)c(OC)c1
inactive: Potency [1] > 46 µM | Potency [2] > 46 µM | Potency [3] | outcome [4]

Clc1ccccc1-c1nc(-c2ccncc2)no1
inactive: Potency [1] > 46 µM | Potency [2] > 9.22 µM | activity change, negative = inhibition [3] 3.99% [at 11.4 µM] | outcome [4]

O=S(=O)(c1cccc2c(I)cccc12)N1CCCNCC1
inactive: Potency [1] > 46 µM | Potency [2] > 46 µM | outcome [4]

O=C(O)c1cc(=O)c2ccccc2[nH]1
inactive: Potency [1] > 46 µM | Potency [2] > 46 µM | Potency [3] | outcome [4]

c1ccc(-c2ccccn2)nc1
inactive: Potency [1] > 46 µM | Potency [2] > 46 µM | Potency [3] | outcome [4]

C[N+](C)(CCCCCC[N+](C)(C)CCCN1C(=O)c2cccc3cccc(c23)C1=O)CCCN1C(=O)c2cccc3cccc(c23)C1=O
inactive: Potency [1] > 46 µM | Potency [2] > 46 µM | Potency [3] | outcome [4]

N[C@@H](CC(=O)O)C(=O)O
inactive: Potency [1] > 46 µM | Potency [2] > 46 µM

Cc1c(Nc2ncccc2C(=O)O)cccc1C(F)(F)F
inactive: Potency [3] | outcome [4]

CCCOC(=O)c1ccc(O)cc1
inactive: Potency [3] | Potency [5] | Potency [6] | Potency [7] | Potency [8] | Potency [9] | activity change, negative = cytotoxicity [10] -13.5% and -15.2% | Potency [11] | Potency [12] | Potency [13] | outcome [14] | outcome [15] | outcome [16] | outcome [17] | Potency [18] | Potency [19]

O=C(O)c1cc(O)c(O)c(O)c1
inactive: Potency [3] | Potency [5] | Potency [7] | activity change, negative = cytotoxicity [10] -19.1% | Potency [12] | Potency [13] | outcome [14] | outcome [15] | outcome [16] | outcome [17] | Potency [18] | Potency [19]
active: activity change, negative = cytotoxicity [6] -98.1%

C#C[C@]1(O)CC[C@H]2[C@@H]3CCc4cc(O)ccc4[C@H]3CC[C@@]21C
active: Potency [8] 20 µM | Potency [9] 31.6 µM
inactive: Potency [3] | Potency [5] | Potency [6] | Potency [11] | Potency [12] | Potency [13] | outcome [14] | outcome [15] | outcome [16] | outcome [17] | Potency [18] | Potency [19]

N=c1ccn2c(n1)O[C@H]1[C@H](O)[C@@H](CO)O[C@H]12
inactive: Potency [1] > 46 µM | Potency [2] > 46 µM | outcome [4]

Nc1ccc([N+](=O)[O-])cc1O
inactive: Potency [7] | Potency [8] | Potency [9] | activity change, negative = cytotoxicity [10] -10.2% | Potency [11] | Potency [12] | Potency [13] | outcome [14] | outcome [15] | outcome [16] | outcome [17] | Potency [18] | Potency [19]
active: Potency [6] 20 µM

N.N.O=C(O)C1(C(=O)O)CCC1.[Pt]
inactive: Potency [3] | outcome [4]

CCCN(CC1CC1)c1nc(C)nc(Nc2c(Cl)cc(Cl)cc2Cl)c1Cl
inactive: Potency [1] > 46 µM | Potency [2] > 46 µM | outcome [4]

N#C/C(=C\c1ccc(O)c(O)c1)C(=O)NCCCc1ccccc1
inactive: Potency [1] > 46 µM and > 20.6 µM | Potency [2] > 46 µM | outcome [4]

CCCCN1CCC(n2c(=O)[nH]c3ccccc32)CC1
inactive: Potency [1] > 46 µM | Potency [2] > 46 µM | outcome [4]

COc1cccc(C(=O)NCCN2CCN(c3ccc(Cl)cc3)CC2)c1
inactive: Potency [1] > 46 µM | Potency [2] > 46 µM | outcome [4]

Cn1c(=O)c2[nH]c(-c3ccccc3)nc2n(C)c1=O
inactive: Potency [1] > 46 µM | Potency [2] > 46 µM | outcome [4]

COc1cc(CNC(=O)CCCC/C=C/C(C)C)ccc1O
inactive: Potency [3] | Potency [5] | Potency [8] | activity change, negative = cytotoxicity [10] -16.6% | Potency [11] | Potency [12] | Potency [13] | outcome [14] | outcome [15] | outcome [16] | outcome [17] | Potency [18] | Potency [19]
active: Potency [6] 5.01 µM

CC(C)NCC(O)COc1cccc2ccccc12 (centres undefined)
active: Potency [8] 39.8 µM
inactive: Potency [3] | Potency [5] | Potency [9] | Potency [12] | Potency [13] | outcome [14] | outcome [15] | outcome [16] | outcome [17] | Potency [18] | Potency [19]
